Results published in PubChem BioAssay AID1159580 (chemical genetic matrix, 2015).
Several values for one entry are separate records, joined by “and”; a condition that tells them apart may be missing. Equal entries are not always repeated. The campaign covered roughly 5,500 compounds. About 2,000 (36%) were called active. Another 18% or so got no clear call; they are omitted. Cut-off read from the data, not from the text of the source: active = normalized growth mostly below about 0.91 (no sharp cut-off); inconclusive = no clear call, values can overlap the other calls; inactive = mostly above about 0.92. The list shows a part of the results.

Assay: chemical genetic growth profiling, strain panel (AID 1159580);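 note: tested at 20 µM; growth read once vehicle control cultures reached saturation at 30 °C; 1 = growth at the plate median or of vehicle wells; lower values mean less growth of the strain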
Details: S. cerevisiae deletion strains, growth OD

Measured: normalized growth

NC1=NCCN1CC(=O)O
inactive: locus YAL013W, strain DEP1, stronger effect = lower value 0.99 | locus YAL021C, strain ccr4, stronger effect = lower value 1.02 | locus YAL026C, strain drs2, stronger effect = lower value 1.02 | locus YAL030W, strain snc1, stronger effect = lower value 1.03 | locus YBL061C, strain skt5, stronger effect = lower value 1.01 | locus YBR009C, strain hhf1, stronger effect = lower value 1 | locus YBR021W, strain FUR4, stronger effect = lower value 1 | locus YBR023C, strain chs3, stronger effect = lower value 1.01 | locus YBR171W, strain sec66, stronger effect = lower value 1.01 | locus YBR229C, strain ROT2, stronger effect = lower value 0.96 | locus YBR231C, strain swc5, stronger effect = lower value 1.01 | locus YBR279W, strain paf1, stronger effect = lower value 1.01 | locus YCL011C, strain gbp2, stronger effect = lower value 1.04 | locus YCL016C, strain dcc1, stronger effect = lower value 1.01 | locus YCL029C, strain bik1, stronger effect = lower value 0.997 | locus YCL069W, strain vba3, stronger effect = lower value 1.01 | locus YCR088W, strain abp1, stronger effect = lower value 1.02 | locus YDL005C, strain med2, stronger effect = lower value 1.01 | locus YDL035C, strain GPR1, stronger effect = lower value 0.989 | locus YDL040C, strain nat1, stronger effect = lower value 1.01 | locus YDL074C, strain BRE1, stronger effect = lower value 0.924 | locus YDL101C, strain DUN1, stronger effect = lower value 0.961 | locus YDL134C, strain PPH21, stronger effect = lower value 1.01 | locus YDL185W, strain tfp1, stronger effect = lower value 0.986 | locus YDL192W, strain arf1, stronger effect = lower value 0.992 | locus YDR001C, strain nth1, stronger effect = lower value 1.01 | locus YDR069C, strain doa4, stronger effect = lower value 1.02 | locus YDR101C, strain arx1, stronger effect = lower value 0.996 | locus YDR137W, strain rgp1, stronger effect = lower value 1.04 | locus YDR150W, strain NUM1, stronger effect = lower value 0.986 | locus YDR159W, strain sac3, stronger effect = lower value 0.958 | locus YDR162C, strain NBP2, stronger effect = lower value 0.99 | locus YDR195W, strain ref2 1.02 | locus YDR297W, strain sur2, stronger effect = lower value 1 | locus YDR318W, strain mcm21, stronger effect = lower value 0.995 | locus YDR334W, strain swr1, stronger effect = lower value 1.01 | locus YDR335W, strain msn5, stronger effect = lower value 1.01 | locus YDR388W, stronger effect = lower value 0.989 | locus YDR392W, strain spt3, stronger effect = lower value 0.86 | locus YDR502C, strain sam2, stronger effect = lower value 0.988 | locus YEL003W, strain gim4, stronger effect = lower value 0.996 | locus YEL037C, strain rad23, stronger effect = lower value 1.02 | locus YEL061C, strain CIN8 (second series), stronger effect = lower value 1.03 | locus YEL061C, strain CIN8, stronger effect = lower value 0.981 | locus YER015W, strain faa2, stronger effect = lower value 1.02 | locus YER016W, strain bim1, stronger effect = lower value 1.03 | locus YER110C, stronger effect = lower value 0.988 | locus YER111C, strain swi4, stronger effect = lower value 1.03 | locus YER155C, strain BEM2 (second series), stronger effect = lower value 0.911 | locus YER155C, strain BEM2, stronger effect = lower value 1 | locus YER167W, strain BCK2, stronger effect = lower value 0.984 | locus YFR010W, strain ubp6, stronger effect = lower value 1.01 | locus YGL078C, strain dbp3, stronger effect = lower value 0.997 | locus YGL086W, strain mad1, stronger effect = lower value 0.98 | locus YGL167C, strain pmr1, stronger effect = lower value 1.01 | locus YGL173C, strain kem1, stronger effect = lower value 1 | locus YGL227W, strain vid30, stronger effect = lower value 1.04 | locus YGL240W, strain doc1, stronger effect = lower value 1 | locus YGL248W, strain PDE1, stronger effect = lower value 0.971 | locus YGL253W, strain hxk2, stronger effect = lower value 1.01 | locus YGR135W, strain pre9, stronger effect = lower value 1.01 | locus YGR229C, strain SMI1, stronger effect = lower value 1.02 | locus YGR252W, strain gcn5, stronger effect = lower value 1.01 | locus YHR013C, strain ard1, stronger effect = lower value 0.996 | locus YHR027C, strain rpn1, stronger effect = lower value 1.02 | locus YHR030C, strain SLT2, stronger effect = lower value 0.998 and 0.992 | locus YHR079C, strain IRE1 (second series), stronger effect = lower value 0.997 | locus YHR079C, strain IRE1, stronger effect = lower value 0.992 | locus YHR094C, strain hxt1, stronger effect = lower value 0.995 | locus YHR129C, strain ARP1, stronger effect = lower value 0.999 | locus YHR142W, strain chs7, stronger effect = lower value 0.992 | locus YHR200W, strain rpn10, stronger effect = lower value 0.99 | locus YIL066C, strain RNR3, stronger effect = lower value 0.966 | locus YIL073C, strain SPO22, stronger effect = lower value 1.07 | locus YIL125W, strain kgd1, stronger effect = lower value 0.984 | locus YIR030C, strain dcg1, stronger effect = lower value 0.994 | locus YJL092W, strain hpr5, stronger effect = lower value 1.01 | locus YJL095W, strain BCK1 (second series), stronger effect = lower value 1.02 | locus YJL095W, strain BCK1, stronger effect = lower value 0.969 and 0.972 | locus YJL115W, strain asf1, stronger effect = lower value 1.02 | locus YJL129C, strain trk1, stronger effect = lower value 1 | locus YJL134W, strain LCB3, stronger effect = lower value 0.988 | locus YJL154C, strain vps35, stronger effect = lower value 1.02 | locus YJL164C, strain tpk1, stronger effect = lower value 0.986 | locus YJL166W, strain qcr8, stronger effect = lower value 1 | locus YJL168C, strain set2, stronger effect = lower value 0.989 | locus YJL187C, strain SWE1 (second series), stronger effect = lower value 0.964 | locus YJL187C, strain SWE1, stronger effect = lower value 1
